Screening data as filed in PubChem.
LRH-1 inv ag = NR5A2 inverse agonism in reporter assay; O00482; inhibition, % at 3.6 µM; actives 0.13% (n = 360,000); HEK293T StAR-luciferase reporter, LRH-1 transfected, 24 h;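 active = inhibition above the mean inhibition of all tested compounds plus 3 SD, cut at about 73% in these data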
SRC1 inh = inhibitors of human steroid receptor coactivator 1 (SRC1); Q15788; HEK293 GAL4-SRC1 luciferase reporter, luminescence; inhibition, % at 3.6 µM; actives 0.12% (n = 360,000);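 active = inhibition above the campaign mean plus 3 SD, with each screening campaign given its own cutoff, cut at about 60% in these data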
Gli-Sufu antag = antagonists of Gli-Sufu signaling. inhibition, % at 5 µM. actives 0.74% (n = 340,000). AID 588413. Sufu-KO-LIGHT fibroblasts, Gli luciferase reporter luminescence;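 active = inhibition above about 55%, limit read from the data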
SRC3 inh = inhibitors of human steroid receptor coactivator 3 (SRC3) | HEK293 GAL4-SRC3 luciferase reporter, luminescence | inhibition, % at 3.6 µM | actives 0.17% (n = 360,000);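 active = inhibition above a per-campaign cutoff, the mean of all compounds plus 3 SD, cut at about 60% in these data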;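 note: higher means less SRC3-driven luciferase light from the GAL4 reporter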
Target sequence (Q9Y6Q9 whole entry, looked up, the tested form may be a part): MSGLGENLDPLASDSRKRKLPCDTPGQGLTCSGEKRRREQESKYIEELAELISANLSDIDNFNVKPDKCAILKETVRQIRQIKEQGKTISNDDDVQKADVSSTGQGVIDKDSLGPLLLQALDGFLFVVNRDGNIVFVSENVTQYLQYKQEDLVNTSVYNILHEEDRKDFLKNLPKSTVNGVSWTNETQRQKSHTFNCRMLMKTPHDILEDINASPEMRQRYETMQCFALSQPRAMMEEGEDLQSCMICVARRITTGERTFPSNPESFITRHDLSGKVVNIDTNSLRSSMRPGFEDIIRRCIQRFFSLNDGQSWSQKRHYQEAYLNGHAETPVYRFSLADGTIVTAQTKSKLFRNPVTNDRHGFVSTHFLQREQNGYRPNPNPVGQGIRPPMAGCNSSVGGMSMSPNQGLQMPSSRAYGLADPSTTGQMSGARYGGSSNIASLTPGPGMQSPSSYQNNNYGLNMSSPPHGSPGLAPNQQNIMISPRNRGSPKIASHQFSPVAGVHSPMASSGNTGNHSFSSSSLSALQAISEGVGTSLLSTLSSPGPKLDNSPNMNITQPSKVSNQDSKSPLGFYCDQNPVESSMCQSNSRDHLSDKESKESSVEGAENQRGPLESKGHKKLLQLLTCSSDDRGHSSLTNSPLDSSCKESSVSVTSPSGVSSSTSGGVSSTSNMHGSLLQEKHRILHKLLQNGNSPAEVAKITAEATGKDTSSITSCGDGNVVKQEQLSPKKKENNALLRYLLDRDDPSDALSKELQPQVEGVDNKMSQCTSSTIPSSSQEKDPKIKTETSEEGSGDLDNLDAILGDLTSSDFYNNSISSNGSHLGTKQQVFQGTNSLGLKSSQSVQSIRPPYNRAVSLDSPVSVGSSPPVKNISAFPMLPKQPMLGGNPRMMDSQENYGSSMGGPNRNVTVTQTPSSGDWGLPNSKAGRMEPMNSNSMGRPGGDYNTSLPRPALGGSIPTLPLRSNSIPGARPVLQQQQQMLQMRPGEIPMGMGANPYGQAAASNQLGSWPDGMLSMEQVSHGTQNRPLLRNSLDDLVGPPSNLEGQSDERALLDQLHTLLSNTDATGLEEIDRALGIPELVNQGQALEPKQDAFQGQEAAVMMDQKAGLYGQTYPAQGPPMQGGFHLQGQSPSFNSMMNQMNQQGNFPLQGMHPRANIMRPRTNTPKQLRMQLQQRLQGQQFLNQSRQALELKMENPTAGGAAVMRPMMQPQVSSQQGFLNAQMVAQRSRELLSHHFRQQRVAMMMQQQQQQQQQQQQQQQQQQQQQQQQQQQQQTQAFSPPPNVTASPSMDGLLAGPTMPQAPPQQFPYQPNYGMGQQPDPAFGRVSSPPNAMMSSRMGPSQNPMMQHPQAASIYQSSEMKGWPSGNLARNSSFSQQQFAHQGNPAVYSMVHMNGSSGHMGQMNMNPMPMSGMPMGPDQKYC
COUP-TFII inh = blocks human COUP-TFII nuclear receptor. P24468. HEK293T NGFI-A luciferase reporter, luminescence. inhibition, % at 8.6 µM. actives 0.7% (n = 370,000). AID 686940;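 active = inhibition above a per-plate cutoff, mean inhibition of test wells between control levels plus 3 SD, cut at about 38% in these data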;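 note: cells cotransfected with COUP-TFII expression vector driving the NGFI-A reporter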
SRC2 inh = human SRC2 (NCOA2) inhibition. actives 0.17% (n = 370,000). inhibition, % at 9 µM. AID 651957. Q15596. HEK293 GAL4-SRC2 luciferase reporter, luminescence;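 active = inhibition above the mean inhibition of all tested compounds plus 3 SD, set per campaign, cut at about 52% in these data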
Gli-Sufu confirm = confirmation of Gli-SUFU pathway antagonists; inhibition, % at 5 µM; Sufu-KO-LIGHT cells, Gli luciferase reporter, luminescence; AID 602428; actives 40% (n = 2,500); shares compounds with Gli-Sufu antag;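 active = mean inhibition at 5 µM reaching about 45%, limit read from the data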
Gli cytotox = counter-screen for Gli-SUFU antagonists: cytotoxicity | AID 651994 | actives 32% (n = 2,500) | Sufu-KO-LIGHT cells cytotoxicity, ATP luminescence | cytotoxicity, % at 5 µM | shares compounds with Gli-Sufu antag;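 active = mean cytotoxicity at 5 µM above about 25%, limit read from the data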;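 note: cells exposed to compound overnight for roughly 16 to 18 hours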
Wnt3a cs = counter-screen for Gli-SUFU antagonists: Wnt3a reporter inhibition. AID 651995. inhibition, % at 6.25 µM. Wnt-LIGHT cells, Wnt3a-driven luciferase reporter, luminescence. actives 20% (n = 2,500). shares compounds with Gli-Sufu antag;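 active = mean inhibition above about 25%, limit read from the data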
Hits are given with their value. Shown are actives, neighbours in structure and some others; about 1.3% of the full set was active somewhere.

`Cc1cccc(CSC(Nc2ccc(F)cc2)=C(C#N)C#N)c1` gave LRH-1 inv ag inactive, SRC1 inh inactive, Gli-Sufu antag 56, SRC3 inh inactive, COUP-TFII inh inactive, SRC2 inh inactive, Gli-Sufu confirm 62, Gli cytotox inactive and Wnt3a cs 52.
COc1ccc(C2(O)CN(c3ccc(C)cc3)C3=[N+]2CCCC3)cc1 (stereo unspecified) was read as LRH-1 inv ag inactive, SRC1 inh inactive, Gli-Sufu antag inactive, SRC3 inh inactive, COUP-TFII inh inactive, SRC2 inh inactive, Gli-Sufu confirm 55.5, Gli cytotox 33.0 and Wnt3a cs inactive.
For CCN(Cc1cn(Cc2ccc(C)cc2)nn1)S(=O)(=O)c1ccccc1Br the results were COUP-TFII inh inactive and SRC2 inh inactive.
COc1ccc(-n2c(C)cc(C(=O)CN3C(=O)c4ccccc4C3=O)c2C)cc1 was read as LRH-1 inv ag inactive, SRC1 inh inactive, Gli-Sufu antag 96, SRC3 inh inactive, COUP-TFII inh inactive, SRC2 inh inactive, Gli-Sufu confirm inactive, Gli cytotox inactive and Wnt3a cs inactive.
`CC(C)C[C@@H]1COc2cc(Br)ccc2S(=O)(=O)N1Cc1cn(CCC2OCCCO2)nn1` gave COUP-TFII inh inactive and SRC2 inh inactive.
Screening COC(=O)C1CN(Cc2ccc(F)cc2)CCS(=O)(=O)N1Cc1ccc(OC)cc1 (stereo unspecified) returned COUP-TFII inh inactive and SRC2 inh inactive.
CC(C)CCNC(=O)C1CCN(c2cncnc2)CC1 was read as COUP-TFII inh inactive and SRC2 inh inactive.
CC1CCCCC1N(C(=O)c1cc(C2CC2)on1)C1CCCCC1 (stereo unspecified) was read as COUP-TFII inh inactive and SRC2 inh inactive.
`CCN=C1NC(c2ccc(C(F)(F)F)cc2)C(C(=O)OC)=C(C)N1Cc1cccc(C(F)(F)F)c1` (stereo unspecified) gave COUP-TFII inh inactive and SRC2 inh inactive.
CC(C)C[C@H]1CN=C(N(C)C)N1CC1CCCC1 was read as LRH-1 inv ag inactive, SRC1 inh inactive, Gli-Sufu antag inactive, SRC3 inh inactive, COUP-TFII inh inactive and SRC2 inh inactive.
Screening O=C(N/N=C/c1ccccc1O)c1cccc(C(F)(F)F)c1 returned LRH-1 inv ag inactive, SRC1 inh inactive, Gli-Sufu antag 66, SRC3 inh inactive, COUP-TFII inh inactive, SRC2 inh inactive, Gli-Sufu confirm 62, Gli cytotox 36 and Wnt3a cs 58.
Screening CCOc1ccccc1CNS(=O)(=O)c1ccc(-c2cnc(C3CC3)o2)cc1 returned LRH-1 inv ag inactive, SRC1 inh inactive, Gli-Sufu antag inactive, SRC3 inh inactive, COUP-TFII inh inactive, SRC2 inh inactive, Gli-Sufu confirm 55, Gli cytotox 59 and Wnt3a cs inactive.
Screening CCN(c1ccccc1)S(=O)(=O)c1ccc(N2CCN(c3ccc(OC)cc3)CC2)nc1 returned LRH-1 inv ag inactive, SRC1 inh inactive, Gli-Sufu antag inactive, SRC3 inh inactive, COUP-TFII inh inactive and SRC2 inh inactive.
`O=C(Nc1nc(-c2cccs2)cs1)c1ccc(S(=O)(=O)N2CCCCC2)cc1` gave LRH-1 inv ag inactive, SRC1 inh inactive, Gli-Sufu antag inactive, SRC3 inh inactive, COUP-TFII inh inactive and SRC2 inh inactive.
`O=C(O)Cn1c(-c2ccccc2)nc2ccccc21` gave LRH-1 inv ag inactive, SRC1 inh inactive, Gli-Sufu antag 96, SRC3 inh inactive, COUP-TFII inh inactive, SRC2 inh inactive, Gli-Sufu confirm inactive, Gli cytotox inactive and Wnt3a cs inactive.
CCN(c1ccccc1)S(=O)(=O)c1ccc(N2CCN(c3ccc(O)cc3)CC2)nc1 was read as LRH-1 inv ag inactive, SRC1 inh inactive, Gli-Sufu antag 55.2, SRC3 inh inactive, COUP-TFII inh inactive, SRC2 inh inactive, Gli-Sufu confirm inactive, Gli cytotox inactive and Wnt3a cs inactive.
Screening CC(Oc1cccc2c1OC(C)(C)C2)C(=O)O (stereo unspecified) returned LRH-1 inv ag inactive, SRC1 inh inactive, Gli-Sufu antag 96.0, SRC3 inh inactive, COUP-TFII inh inactive, SRC2 inh inactive, Gli-Sufu confirm inactive, Gli cytotox inactive and Wnt3a cs inactive.
`Cc1ccc(N=c2c([N+](=O)[O-])nn(-c3ccc4c(c3)OCCO4)n2O)cc1F` gave LRH-1 inv ag inactive, SRC1 inh inactive, Gli-Sufu antag 61.0, SRC3 inh inactive, COUP-TFII inh inactive, SRC2 inh inactive, Gli-Sufu confirm 64.7, Gli cytotox inactive and Wnt3a cs 69.8.
FC(F)Oc1ccc(-n2cc(-c3ccccc3)[n+]3c2CCCCC3)cc1 was read as LRH-1 inv ag inactive, SRC1 inh inactive, Gli-Sufu antag 66, SRC3 inh inactive, COUP-TFII inh inactive, SRC2 inh inactive, Gli-Sufu confirm 58, Gli cytotox inactive and Wnt3a cs inactive.
Screening CCN(CC)CCN1C(=O)C2C(C(=O)Nc3cc(C)cc(C)c3)C3C=CC2(O3)C1C(=O)NC1CCCCC1 (stereo unspecified) returned LRH-1 inv ag inactive, SRC1 inh inactive, Gli-Sufu antag 64.3, SRC3 inh inactive, COUP-TFII inh inactive, SRC2 inh inactive, Gli-Sufu confirm inactive, Gli cytotox inactive and Wnt3a cs inactive.
`O=C(/C=C/c1ccc(O)cc1)c1ccccc1` gave LRH-1 inv ag inactive, SRC1 inh inactive, Gli-Sufu antag inactive, SRC3 inh inactive, COUP-TFII inh inactive and SRC2 inh inactive.
Cc1ccc(NS(=O)(=O)c2ccc(-c3cnc(C4CC4)o3)cc2)cc1 was read as LRH-1 inv ag inactive, SRC1 inh inactive, Gli-Sufu antag inactive, SRC3 inh inactive, COUP-TFII inh inactive and SRC2 inh inactive.
c1ccc(-c2nnc(-c3ccccn3)c(-c3ccccn3)n2)nc1 was read as LRH-1 inv ag inactive, SRC1 inh inactive, Gli-Sufu antag inactive, SRC3 inh inactive, COUP-TFII inh inactive and SRC2 inh inactive.
Screening Nc1ccc2ccc(NS(=O)(=O)N3CCCCC3)cc2c1 returned COUP-TFII inh inactive and SRC2 inh inactive.
`COc1ccc(CCC[C@H](CCC(=O)N(c2ccccc2)c2ccccc2)CCc2ccccc2)cc1` gave COUP-TFII inh inactive and SRC2 inh inactive.
`CC(C)(C)[C@@H]1C=C(C(=O)O)O[C@H](OCCCCO)C1` gave LRH-1 inv ag inactive, SRC1 inh inactive, Gli-Sufu antag inactive, SRC3 inh inactive, COUP-TFII inh inactive and SRC2 inh inactive.
